# From PubChem BioAssay
# Most compounds without a hit are left out; they make up all but 1.3% or so of the library.
# eIF4E-4G inh – inhibitors of eIF4E and eIF4G interaction in translation initiation | P63073+Q04637 | TR-FRET eIF4E-eIF4GI(517-606) binding, 2 h | inhibition, % at 21.7 µM | actives 0.37% (n = 220,000);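 note: 0% = full FRET control wells and 100% = background wells lacking eIF4GI fragment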
# SUMO HTRF inh – SUMOylation inhibition; P63279; HTRF SUMOylation assay, SAE1/SAE2 + UBC9, in vitro; inhibition, % at 35 µM; actives 0.36% (n = 290,000); AID 2006; in the data active = inhibition above about 50%, passing the limit was not always enough
# Target sequence (P63279 whole entry, looked up): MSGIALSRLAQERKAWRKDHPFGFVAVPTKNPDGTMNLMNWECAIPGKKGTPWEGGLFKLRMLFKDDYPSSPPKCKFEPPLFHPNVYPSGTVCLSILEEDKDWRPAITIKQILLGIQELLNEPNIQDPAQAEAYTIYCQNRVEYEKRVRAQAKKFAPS
# NCF1 inh – blocks human p47phox regulatory protein of NADPH oxidases. p47phox/p22phox peptide binding, fluorescence polarization, 2 h. actives 0.53% (n = 220,000). AID 1274. inhibition, % at 24.7 µM;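 note: 0% = p47phox with labelled peptide and 100% = labelled peptide alone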
# 14-3-3 Bad PPI – disrupts binding of bovine 14-3-3 zeta to phospho-Bad peptide. actives 0.71% (n = 220,000). inhibition, % at 21.7 µM. TR-FRET 14-3-3zeta/Dy647-pBad peptide displacement, 1 h;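 active = inhibition above about 70%, limit read from the data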;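 note: 0% = full 14-3-3 plus peptide FRET controls and 100% = background without 14-3-3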
# Target sequence (P63103 whole entry, looked up): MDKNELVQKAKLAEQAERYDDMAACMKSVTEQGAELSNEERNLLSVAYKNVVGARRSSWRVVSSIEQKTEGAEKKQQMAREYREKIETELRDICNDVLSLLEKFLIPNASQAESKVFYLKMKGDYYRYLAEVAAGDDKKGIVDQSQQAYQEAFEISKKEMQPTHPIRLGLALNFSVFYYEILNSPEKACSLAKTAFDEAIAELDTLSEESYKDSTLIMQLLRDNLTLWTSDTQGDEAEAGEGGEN
# Starred values were filed as active, the others as inactive; . = not tested or not shown; + = active, no number; [ ] = remark or other dose.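 Rule for the calls, unless noted: active = inhibition above about 30% (limit read from the data); inactive = the rest.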
SMILES,eIF4E-4G inh,SUMO HTRF inh,NCF1 inh,14-3-3 Bad PPI
O=C(/C=C/c1ccc(Br)cc1)c1ccc(NC(=O)c2ccco2)cc1,1,45,-1,77*[fluorescence artefact?]
Cc1ccc(-n2nc3c(=O)n(CC(=O)NCc4ccccc4Cl)nc(C)c3c2C)cc1,.,7,.,.
C1CCN=C(Nc2nn[nH]n2)CC1,6,5,-13,71*
NS(=O)(=O)c1ccc(NC(=S)NCc2ccc(Cl)cc2)cc1,35*,-18,-3,13
O=C(O)CCCCCN1C(=O)/C(=C\c2ccc(-c3ccc(Cl)cc3)o2)SC1=S,24,24,16,71*
O=C(N/N=C/c1ccc(Br)s1)c1ccccc1[N+](=O)[O-],1,-18,-3,7
Cn1cccc1Cc1nnc(SCC(N)=O)n1CCc1ccccc1,-2,13,89*,-7
CSc1nc(-c2ccco2)nn1S(=O)(=O)c1ccc(C)cc1,2,-3,-5,-2
O=C(c1cnc2sccn2c1=O)N1CCc2ccccc2C1,2,7,13,-7
COC(=O)c1cc(Br)c(=O)n(CCc2ccc(F)cc2)c1,-6,15,-3,6
CCn1c(CNC(=O)c2ccccc2Cl)cc2ccccc21,.,1,.,.
N=C1/C(=C/c2cccn2-c2ccc([N+](=O)[O-])cc2)C(=O)N=C2SC=CN12,1,15,-15,11
O=C(N/N=C/c1ccc(Br)s1)c1ccc([N+](=O)[O-])cc1,16,18,5,71*
CNC(=S)NNC(=O)CNc1ccc(C)c(Cl)c1,0,7,+,-16
Cc1ccc(NC(=O)CN2CCc3cc4c(cc3C2C)OCCCO4)cc1C (configuration not stated),.,-2,.,.
COc1ccc([N+](=O)[O-])cc1NC(=O)c1cccs1,0,-4,4,-3
O=S1(=O)C=C(SCc2ccc(F)cc2)Nc2ccccc21,4,10,2,1
O=C(CC1CCCCC1)NCc1nc(-c2ccccc2)no1,4,29,-18,3
COc1ccc(/C=N/NC(=O)c2nn(-c3ccccc3)c(=O)c3c(N)scc23)cc1,-3,2,-4,-2
c1ccc(-c2noc(CN3CCN(c4ccccc4)CC3)n2)cc1,0,-4,-5,3
COc1cccc(C(=O)C2CCCN(C(=O)c3cccc(C#CC(C)(C)O)c3)C2)c1 (configuration not stated),2,5,7,-1
O=C(Nc1ccccc1C(=O)NC(Cc1ccc(O)cc1)C(=O)O)c1ccccc1 (configuration not stated),4,12,-3,2
CC(C)C(=O)NC(c1ccc(Cl)cc1Cl)c1ccc2cccnc2c1O (configuration not stated),.,77*,.,.
C#CCOCCOCCOCCNc1nc(N2CCN(C(=O)[C@H]([C@@H](C)CC)n3cc(CCCN=C(N)N)nn3)CC2)nc(N2CCN(C(=O)[C@H](CCCCN)n3cc(CCCC)nn3)CC2)n1,6,8,7,43
O=C(Cc1ccccc1)NC1c2ccccc2-c2ccccc21,0,7,6,11
SMILES,eIF4E-4G inh,SUMO HTRF inh,NCF1 inh,14-3-3 Bad PPI
Cc1nc(N2CCN(C)CC2)c2sc(=S)n(-c3ccccc3)c2n1,5,10,-10,-3
CCN1CCN(Cc2ccc(NC(=O)c3ccc(C)c(NC(=O)c4cc(-c5ccc(Br)cc5)n[nH]4)c3)cc2C(F)(F)F)CC1,17,1,63*,-17
Cc1ccc2nc(C)cc(Nc3ccc([N+](=O)[O-])cc3)c2c1,2,18,-2,77*
CCCC(=O)OCCNc1cc(SCCC(=O)OC)c2nonc2c1[N+](=O)[O-],1,74*,2,-1
O=C(CCC(=O)N1CCOc2ccccc21)NC1CCCCCC1,.,13,.,.
CCOc1ccc(NC(=O)CN2C(=O)/C(=C3\SC(=S)N(C4CCS(=O)(=O)C4)C3=O)c3ccccc32)cc1 (configuration not stated),6,12,63*,67
O=C(NCc1ccc(F)cc1)c1c2c(nc3ccccc13)CCC2,36*,23,-7,11
COc1cc(/C=C(\C#N)c2nc3ccccc3[nH]2)cc(OC)c1O,30*,-12,-222,-2
CC1CC(C)CN(CCCNC(=O)c2csc3c2CCCC3)C1 (configuration not stated),-9,16,8,13
CCOC(=O)c1cnn(C(=O)c2ccccc2)c1N,45*[fluorescence artefact?],16,-3,10
O=S(=O)(c1cccc2ccccc12)N1CCCCC1,.,-1,.,.
O=C(Cc1cccs1)N(Cc1cccs1)C1(C(=O)NC2CCCC2)CCCCC1,-4,-3,0,2
CC1(C)Cc2ccccc2/C(=C/C(=O)N2CCCCCC2)N1,12,0,-2,74*
CCN1C(=O)C2C(c3ccc(O)c(OC)c3)NC(C)(C(=O)OC)C2C1=O (configuration not stated),8,17,38*,-9
O=C1c2ccccc2C(=O)c2c1cccc2N1CCCC1,19,-16,5,7
O=C(N1CCOCC1)N1CCC(c2nc(-c3ccc(S(=O)(=O)N4CCOCC4)cc3)no2)CC1,2,11,3,73*
CCCC(=O)NC(=S)c1c(C)n(C)n(-c2ccccc2)c1=O,5,11,-13,-6
